Ins promoter up = insulin promoter activators in MIN6 cells, imaging, high-content screening, mouse beta cells; z-score at 5 µM; AID 1625, 2009; MIN6 insulin promoter-GFP reporter; stronger effect = higher value; 0.3% of 190,000 active;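 active = z-score above 3 at 5 µM with at least 500 cells counted in the well; inconclusive = wells under 500 cells, flagged as cytotoxic or low count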
WT yeast gro inh = growth inhibition of WT strain, primary screen, mitochondrial fusion inhibitor project, WT and mutant strains, chemical genetic; mitochondrial fusion phenotypic screen; inhibition, % at 10 µM; 2.1% of 190,000 active; in the data active = inhibition above about 58%; tested in S. cerevisiae
ROMK mod = ROMK potassium channel modulators, primary screen, cell-based, thallium flux, MLSMR library | Tet-inducible ROMK, thallium flux fluorescence; actives lie on both sides | B-score at 10 µM | 2% of 130,000 active | AID 1918, 2009;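 active = signal ratio slope over the read window, or its plate-corrected B-score, at least 3 SD from the plate mean, either direction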;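 also: B-score of the F/F0 ratio slope over 7 to 12 s after thallium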
Target sequence (P48048 whole entry, looked up): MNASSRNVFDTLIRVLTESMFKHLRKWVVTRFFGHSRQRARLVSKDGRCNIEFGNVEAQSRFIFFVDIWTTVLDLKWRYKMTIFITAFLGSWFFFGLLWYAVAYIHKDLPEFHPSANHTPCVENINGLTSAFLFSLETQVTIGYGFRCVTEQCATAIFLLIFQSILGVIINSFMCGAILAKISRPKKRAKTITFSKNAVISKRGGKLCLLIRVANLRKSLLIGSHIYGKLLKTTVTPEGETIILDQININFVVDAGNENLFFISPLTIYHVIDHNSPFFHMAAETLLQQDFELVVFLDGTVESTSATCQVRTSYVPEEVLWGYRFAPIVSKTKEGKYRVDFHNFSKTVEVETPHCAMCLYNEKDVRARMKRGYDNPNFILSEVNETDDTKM
INS promoter inh = inhibitors of insulin promoter-driven GFP, primary screen, imaging, TRM-6 cells (human fetal islet line), eGFP reporter, cell count; reporter expression induced with tamoxifen; inhibition, % at 2 µM; 0.9% of 130,000 active; AID 1273, 2008;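 active = inhibition above the mean plus 3 SD, with well images judged a real hit on visual review, cut at about 60% in these data, passing the limit was not always enough; inconclusive = inhibition over the cutoff but images rejected on review; inactive = inhibition not above the cutoff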
Lmaj promast = Leishmania major promastigote growth inhibition, primary screen. Leishmania major promastigotes, resazurin fluorescence viability. AID 1063, 2008. inhibition, % at 10 µM. 9% of 200,000 active; in the data active = inhibition above about 50%;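 also: promastigotes grown with compound for 44 hours at 28 °C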
KCC2 mod = KCC2 cotransporter modulators, thallium flux, primary screen, cell-based, HEK293 KCC2, FluoZin-2 fluorescence, MLSMR; AID 1456, 2008; KCC2 cells, thallium flux FluoZin-2 fluorescence; Solute carrier family 12 member 5 (Homo sapiens), Q9H2X9; 2.2% of 190,000 active; B-score of Tl+ flux slope (higher = more flux/activation; lower = inhibition) at 10 µM;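 active = thallium flux slope and its plate-corrected score both differing from the plate sample mean at a set confidence after two filtering rounds, in either direction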;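 also: slope of fluorescence scaled to starting intensity during 10 to 20 s after thallium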
L major 1uM = Leishmania major promastigote growth inhibition, confirmation, 1 µM repeat of primary hits. shares compounds with Lmaj promast. L. major promastigote growth, resazurin fluorescence, 48 h. inhibition, % at 1 µM. 13% of 1,100 active. AID 1258, 2008;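 active = inhibition above about 50% in both repeat tests, limit read from the data; inconclusive = one repeat under the set limit, the other over it; inactive = both repeats under the set limit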
The depositor's hits bear a star; u = inconclusive; x = no result shown. Compounds with a hit are over-represented: about 12% of the library has one in this group of screens.

SMILES	Ins promoter up	WT yeast gro inh	ROMK mod	INS promoter inh	Lmaj promast	KCC2 mod	L major 1uM
COc1ccc(OC)c(NC(=O)c2ccccc2NS(=O)(=O)c2cccc3cccnc23)c1	0.09	-1.3	x	-26.7	21.6	0.381	x
COc1cc2c(cc1NC(=O)CC1SC(N3CCCC3)=NC1=O)oc1ccccc12 (stereo not given)	0.02	-1.3	-0.394	x	24.7	-1.3	x
CC(=O)/C=C/n1c(=S)oc2ccccc21	-1.33	5.0	x	-31.0	100.5*	0.883	17.8
Clc1ccc2nnnc(-c3ccccc3)c2c1	u	-11.8	x	30.0	85.7*	0.472	3.8
O=C(CCl)Nc1cccc(-c2cnc3ccccc3n2)c1	u	8.2	-0.0553	x	100.0*	x	77.3*
CCCN1CCC(NC(=O)Nc2cccc3ccccc23)CC1	-0.27	x	x	x	x	-0.454	x
Cc1ccc(-c2[nH]nc(N)c2N=Nc2ccccc2C)cc1	0.74	-1.2	x	x	99.8*	1.24	-18.9
CCc1ccccc1NC(=O)CSc1nc(-c2ccccc2)nn1C(=O)c1cccc([N+](=O)[O-])c1	0.93	-15.4	-2.99	x	11.1	-0.00194	x
COc1ccc(Cl)cc1C(=O)Nn1c(C)nc2ccccc2c1=O	x	7.3	0.648	14.3	-3.4	x	x
O=C(NCCCCc1ccccc1)c1ccccc1Cl	-0.01	-5.0	x	21.4	-5.4	-2.55	x
CCCSc1nnc(Sc2nnnn2-c2ccccc2)s1	x	6.6	x	x	87.6*	x	46.3
CN(CCN1CCc2ccccc2C1)Cc1nc(Cc2ccccc2F)no1	0.37	3.1	0.0219	x	85.1*	-0.11	71.7*
CC(=O)c1cccc(NC(=O)c2c(F)c(F)c(F)c(F)c2F)c1	x	6.0	x	-42.3	36.5	-1.33	x
O=C(N/N=C\c1ccc(CN(Cc2ccc(Cl)cc2)S(=O)(=O)c2ccccc2)o1)C(=O)Nc1ccc(F)cc1	-1.56	5.5	0.421	39.0	80.9*	-0.637	42.7
COc1ccc(-n2c(=S)[nH]c3cc(C(=O)NC4CCCCC4)ccc3c2=O)c(OC)c1	0.44	3.7	-0.0371	x	-5.5	-0.0858	x
O=C(/C=C/c1ccc(O)c(O)c1)c1ccccc1O	-1.48	x	-1.62	x	x	-0.766	x
O=c1c2ccccc2nc(N/N=C/c2ccc(O)cc2)n1O	0.18	1.1	x	36.4	-5.3	-0.331	x
CCOC(=O)C1CCN(C(=S)NC2CCCC2)CC1	0.43	-4.4	-0.00238	x	-0.3	0.326	x
COC(=O)c1ccc(NC(=S)NCC2CC2)cc1	x	-11.5	-0.0814	x	-3.4	0.685	x
Cc1ccc([N+](=O)[O-])cc1-c1ccc(/C=N/NC(=O)c2cc3c(ccc4ccccc43)o2)o1	-0.41	9.0	x	7.1	99.8*	-0.308	14.7
Cc1ccccc1-n1nnnc1Sc1nnnn1-c1ccccc1	x	-6.6	-0.00507	21.9	100.3*	-0.546	19.3
COc1ccc([C@@H]2Sc3cc(OC)ccc3N(CCN(C(C)C)C(C)C)C(=O)[C@H]2OC(C)=O)cc1	x	4.7	x	-366.7	73.6*	0.295	-5.1
CN(C)N1C(N)=C(C#N)C(c2ccccc2)C2=C1CCCC2=O (stereo not given)	0.41	-7.1	x	-23.1	0.0	0.2	x
CCCCSc1nnc([C@H](C)NC(=O)OC(C)(C)C)o1	0.13	3.4	x	-13.6	21.2	0.227	x
CCC(C(=O)OCC(=O)Nc1cccc(C(C)=O)c1)c1ccccc1 (stereo not given)	-0.22	-6.0	0.0967	x	0.8	-1.15	x
SMILES	Ins promoter up	WT yeast gro inh	ROMK mod	INS promoter inh	Lmaj promast	KCC2 mod	L major 1uM
Cn1c(=O)c2c(nc(Sc3ccccc3N)n2C)n(C)c1=O	-0.17	x	x	x	x	0.855	x
COc1ccc(CSc2nnnn2-c2ccccc2)cc1	1.14	36.4	-0.464	3.2	99.6*	x	-21.8
O=C(COc1ccc2ccc(=O)oc2c1)c1ccccc1	-0.38	x	x	x	x	-1.23	x
Oc1c(C=NCc2ccccc2)sc2ccccc12	-0.02	-6.2	-0.105	14.3	56.4*	-0.176	-9.2
COc1ccc(NC(=O)CN2CC(c3ccccc3)CC2=O)cc1OC (stereo not given)	-0.62	7.4	x	x	-8.5	-0.197	x
COc1ccc(NS(=O)(=O)c2cc(C)ccc2NC(=O)c2cc(C)oc2C)cc1	-0.57	-6.1	x	27.3	52.5*	x	19.0
OCCC1CN(Cc2cnc(-c3ccc(Cl)cc3)nc2)CCN1C1CCCCC1 (stereo not given)	-0.73	-5.3	x	x	87.4*	0.118	12.3
CCOC(=O)C/C(C)=N\Nc1nc(-c2ccccc2)cs1	x	7.4	0.153	25.9	24.6	-1.2	x
Cc1ccc(N(C(=O)C2CCCC2)C2C=CS(=O)(=O)C2)cc1C (stereo not given)	-0.08	-3.6	x	40.0	56.0*	0.799	-8.9
Nc1n[nH]c(-c2ccccc2[N+](=O)[O-])n1	-0.07	-19.4	-0.0419	-27.0	60.3*	0.253	-3.7
COc1ccc(NC(=O)c2nc(C)c(C3(C)CC(c4cccnc4)=NO3)s2)cc1 (stereo not given)	-1.07	x	x	x	x	0.688	x
Cc1cccc(NC(=O)N2CCN(Cc3ccc(Cl)cc3)CC2)c1	-0.48	7.7	-0.468	-25.0	13.7	-2.64	x
Cc1ccccc1NC(=S)NCCO	1.01	-4.7	0.98	x	3.7	1.98	x
O=C(Nc1nnc(CCN2CCCCC2)s1)c1ccc(Br)cc1	x	1.2	-0.0211	14.3	-0.1	-0.0564	x
O=C(Nc1ccc(Cl)c([N+](=O)[O-])c1)c1ccc(NCCCN2CCOCC2)c([N+](=O)[O-])c1	-1.43	5.7	x	-59.1	45.0	1.16	x
NS(=O)(=O)c1ccc(NC(=O)c2ccc(S(=O)(=O)N3CCc4ccccc43)cc2)cc1	0.23	2.6	0.156	-42.9	-6.8	0.0614	x
CSC(=S)NCc1cccnc1	0.1	-12.1	-0.0328	x	81.3*	0.6	8.1
Cc1ccc(CNC(=O)C(NS(=O)(=O)c2cccs2)C(C)C)cc1 (stereo not given)	0.56	-11.5	x	-13.6	7.3	-0.665	x
COc1cccc(N2CCN(C(=O)c3ccc(N4C(=O)NC5CC4(C)Oc4ccccc45)cc3)CC2)c1 (stereo not given)	0.78	7.4	0.165	x	72.8*	x	-10.3
O=C(N=Nc1c(O)[nH]c2ccccc12)c1ccc2c(c1)OCO2	-0.54	7.5	0.0155	x	8.7	-0.41	x

High-throughput results: PubChem BioAssay, several laboratories
